Compound activity: PubChem, several laboratories
Hits are enriched below; roughly 1.4% of the tested compounds scored in any of these assays.
Mtb hypoxia rep: PubChem AID 1159583. actives 0.1% (n = 300,000). fluorescence inhibition, % (concentration not given with the values). M. tuberculosis hypoxia-regulated fluorescent reporter, fluorescence; in the data active = fluorescence inhibition mostly above about 23%, no sharp cut-off; inactive = mostly below about 17%
SSB-PriA inh: inhibitors of Klebsiella pneumoniae PriA binding to SSB C-terminal tail, primary screen, biochemical, AlphaScreen. AID 1272365, 2023. AlphaScreen SSBct-PriA binding, biotinylated peptide. actives 0.6% (n = 430,000). inhibition, % at 33 µM; in the data active = inhibition mostly above about 37%, no sharp cut-off; inactive = mostly below about 20%
CCHF vOTU inh: CCHFV vOTU protease inhibitors, primary screen, biochemical, Pep-AMC substrate, fluorescence; inhibition, % at 11.5 µM; actives 0.55% (n = 370,000); AID 651958, 2012; in the data active = inhibition above about 30%
RN4220 kill: growth inhibition of S. aureus RN4220, primary screen, OD600; 16 h; inhibition, % (no concentration beside the values); actives 0.33% (n = 330,000); in the data active = inhibition above about 85%
ugtP null kill: growth inhibition of ugtP-null S. aureus, primary screen, RN4220 ugtP deletion, OD600 | 16 h | growth inhibition, % (concentration not given with the values) | actives 0.54% (n = 330,000) | AID 1259309, 2017; in the data active = growth inhibition above about 68%
Numbers stand for hits; - = inactive; . = no result shown; + = active, no number; ! = not confirmed by another sample.

SMILES	Mtb hypoxia rep	SSB-PriA inh	CCHF vOTU inh	RN4220 kill	ugtP null kill
Nc1ccc2c(c1)Cc1cc(Cl)c(Cl)cc1-2	-	-	-	-	-
COC(=O)Nc1ccc(N2CCCC2=O)c(C)c1	.	-	.	.	.
O=C(/C=C/Nc1ccccc1)c1ccccc1	-	-	-	-	-
O=C(CSC1=Nc2cccnc2Nc2ccccc21)Nc1ccc(F)cc1F	.	41.0	.	.	.
CCc1ccc(N=c2c([N+](=O)[O-])nn(-c3ccc4c(c3)OCCO4)n2O)cc1	-	58.1	-	-	-
C[C@H](NC(=O)c1ccccc1)C(=O)Nc1nc(-c2ccccn2)cs1	-	62	-	-	-
CCCN1CCCc2cc(CCNS(=O)(=O)c3ccc(Cl)s3)ccc21	.	+!	.	.	.
COc1ccc(NC(=O)Cc2csc(Nc3cccc(Cl)c3)n2)c(OC)c1	.	16	.	.	.
O=[N+]([O-])c1ccc2[nH]cc(S(=O)(=O)N3CCN(c4cccc(Cl)c4)CC3)c2c1	-	-	-	100	90
O=C(NCCCn1ccnc1)C(=O)NCc1ccccc1Cl	.	85.0	.	.	.
CCOC(=O)C(C)C(C)=NNc1ccc([N+](=O)[O-])cc1[N+](=O)[O-] (centres undefined)	-	67	.	-	-
O=C(NC(=S)Nc1ccc(N2CCOCC2)cc1)c1ccccc1	-	-	-	-	-
Cc1ccc(-n2ncc3c(C(C)C)nnc(SCC(=O)N4CCOCC4)c32)cc1C	.	-	.	.	.
CCCCN(C(=O)c1ccco1)c1c(N)n(CCC)c(=O)[nH]c1=O	28	-	-	-	-
COc1ccccc1C(=O)n1nc2c3c(cccc31)C(=O)c1ccccc1-2	.	-	.	.	.
CC(N)=C(C#N)C(=O)COc1ccc(Cl)cc1Cl	-	.	.	-	-
O=[N+]([O-])c1ccc(N=Nc2ccc(O)cc2O)cc1	.	-	-	99	98
COc1ccccc1-n1nnc(C(=O)Nc2ccc(S(C)(=O)=O)cc2)c1-c1ccncc1	.	-	.	.	.
CC(=O)c1c(C)[nH]c2ccc(O)cc12	.	-	.	.	.
O=S(=O)(NCc1cncc(-c2cccs2)c1)c1ccc(C(F)(F)F)cc1	.	-	.	.	.
CCc1ccc(C(=O)NC(=S)Nc2ccc(N3CCOCC3)cc2)cc1	.	-	-	-	89.5
COc1ccc(C=NNC(=O)C2C(C=C(Cl)Cl)C2(C)C)c(OC)c1 (centres undefined)	-	-	.	-	-
CC(=NNC(=O)c1ccncc1)c1ccc(NC(=O)c2ccccc2)cc1	.	-	.	-	-
Cc1nn(-c2ccccc2)cc1C=NO	-	-	.	-	-
O=C(O)c1cc(-n2cccc2)ccn1	.	95.0	.	.	.
SMILES	Mtb hypoxia rep	SSB-PriA inh	CCHF vOTU inh	RN4220 kill	ugtP null kill
Fc1cccc(C[n+]2csc3ccccc32)c1	-	-	-	-	95.5
O=c1[nH]c(-c2ccccn2)nc(C(F)(F)F)c1Br	-	82.9	-	-	-
CN(C)CCN(C(=O)c1ccc(C(=O)c2ccccc2)cc1)c1nc2cc3c(cc2s1)OCO3	-	43!	-	-	-
CN(C)c1ncc(NC(=O)Nc2cccc(C(F)(F)F)c2)c(N(C)C)n1	.	-	.	.	.
Cc1[nH]c2ccccc2c1C=NNc1nc2ccccc2[nH]1	.	41	.	.	.
CCN(CC)C(=O)c1sc(NC(=O)c2ccncc2)c(C(=O)OC)c1C	-	65	-	-	-
Cc1cc(Cl)c2ccc3ccccc3c2n1	-	-	-	-	-
CN(C)CCN(C(=O)c1cccc(Cl)c1)c1nc2cc3c(cc2s1)OCCO3	.	-	.	.	.
C=CCNc1nc(C(=O)OCC(=O)c2ccc(F)cc2)cs1	-	46	-	-	-
O=C(Cn1ccc2ccccc21)N1C2C=CCC1CC2 (centres undefined)	.	-	.	.	.
O=C(O)CNC(=O)c1ccc(O)cc1	.	-	.	.	.
COc1ccc(-c2nc(-c3ccc(NC(=O)c4ccncc4)cc3)no2)cc1OC	-	-	.	-	-
CCN1/C(=C/C=C/C=C/C=C/c2sc3ccccc3[n+]2CC)Sc2ccccc21	-	.	-	91.6	98.1
CN1CCN(c2c(F)cc3c(=O)c(C(=O)O)cn4c3c2OCN4C)CC1	.	-	-	99.4	99.5
O=C(Cn1ncccc1=O)N1C2CCC1CC(S(=O)(=O)c1ccccc1)C2 (centres undefined)	.	88	.	.	.
CC1(C)Cc2ccccc2C(CCl)=N1	.	45.0	.	.	.
O=C(Cc1cccc2ccccc12)NCc1n[nH]c(=O)c2ccccc12	.	-	.	.	.
c1ccc(-n2c(SCc3nc(-c4cccs4)no3)nnc2-c2ccco2)cc1	-	87	-	-	-
CN1/C(=C\C=C2/SC(=S)N(CC(=O)O)C2=O)C(C)(C)c2ccccc21	62	-	-	-	-
CCc1nnc2ccc(N3CCN(S(=O)(=O)c4ccccc4C(F)(F)F)CC3)nn12	.	-	.	.	.
O=C(COC(=O)Cc1ccc(Cl)cc1)NCc1cccs1	29	-	-	-	-
Brc1ccc(-c2nn3c(-c4ccccn4)nnc3s2)o1	-	92.9	-	-	-
NCCc1csc2nc(-c3ccccc3F)nn12	.	-	.	.	.
Nc1nc(-c2ccccn2)nc2sccc12	.	126	.	.	.
CCCNc1nc(SC)nc2c1cnn2CCNC(=O)c1c(-c2ccccc2Cl)noc1C	.	62	.	.	.
SMILES	Mtb hypoxia rep	SSB-PriA inh	CCHF vOTU inh	RN4220 kill	ugtP null kill
C/C=C/C=[N+](\[O-])C(C)C(=NO)c1ccc(F)cc1 (centres undefined)	-	-	.	-	-
COc1ccc(NC(=O)c2ccc(-c3ccc(-c4noc(C)n4)cc3C)cc2)cc1N1CCN(C)CC1	-	39.0	-	-	-
Cc1ccc(C)c(CC(=O)Nc2nnc(-c3ccccc3)o2)c1	.	-	.	.	.
CC(=O)c1cccc(NC(=O)Cc2cc(=O)[nH]c(SCc3ccccc3F)n2)c1	.	-	.	.	.
CCOC(=O)c1sc(NC(=O)c2ccc(S(=O)(=O)N(C)Cc3ccco3)cc2)cc1C	.	-	.	.	.
O=C(NCCCn1ccnc1)Nc1cccc(Cl)c1	-	74.2	-	-	-
CN1CCN(N=Cc2c3ccccc3c(Cl)c3ccccc23)CC1	-	53	.	-	-
O=C(Nc1ccccc1C(F)(F)F)N1CCN(c2nc3ccccc3n2Cc2ccccc2)CC1	.	-	.	.	.
C=CCn1c(=O)c(C(=O)Nc2ncccc2C)c(O)c2ccccc21	.	.	-	.	.
CCCCn1c(N)c(N(CC)C(=O)c2ccco2)c(=O)[nH]c1=O	-	-	-	-	-
CCOC(=O)c1cnn(-c2nc(SC)nc3sc4c(c23)CCCC4)c1N	-	-	-	100	100
O=C(NN=Cc1cc2c(cc1[N+](=O)[O-])OCO2)c1cccs1	-	-	.	-	-
COc1cnc(-c2ccccn2)nc1Sc1ccccc1Cl	-	83.0	-	-	-
CCOC(=S)SCC(=O)Nc1nc(-c2ccc(Br)cc2)cs1	-	-	-	-	98.9
N=C(N)Sc1c(-c2ccccc2)[nH]c2ccccc12	.	37	.	.	.
